Among the data in PubChem BioAssay (NCATS) are Potency values, retold here.

Test [1] is described as follows: S16 Schwann cell PMP22 intronic element beta-lactamase assay (AID 624044; calls by dose curve; further: nearly all actives have a fitted effect of over 15% in size). Particulars: S16 rat Schwann cells, PMP22 element beta-lactamase FRET, 24 h; ratio activity, negative = inhibition: at 38.3 µM (top of the series) unless noted. The procedure, abridged:
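Rat S16 Schwann cells with beta-Lac driven by a PMP22 intronic element, compound-treated 24 h at 37 °C. LiveBLAzer FRET B/G read: 460 nm normalized to potassium clavulanate vs DMSO; 535 nm FRET as viability; concentration-effect curves classified.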

The subject of test [2] is 7G8. Put plainly: qHTS profiling for inhibitors of Plasmodium falciparum proliferation (AID 504749). Further: nearly all actives have a fitted effect of over 60% in size. Further: potency means the concentration at half of the fitted maximal effect. Particulars: P. falciparum in erythrocytes, SYBR Green DNA, 72 h; series mostly up to 12.8 µM. The procedure, abridged:
(§1)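 Infected RBCs, 0.3% parasitemia/2.5% Hct final; cpd 72 h, 37 C, 5% CO2; lysis buffer with saponin/triton/SYBR Green I, o/n RT dark; FI 485/535; norm. to artemisinin (0.29 uM) and DMSO.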
Background: qHTS replaces the single test concentration by a dilution series.

The test system of test [3] is CP237. Described as above. The settings on record: P. falciparum in erythrocytes, SYBR Green DNA, 72 h; series mostly up to 28.7 µM. The procedure, abridged:
as §1

In test [4] the test system is CP247. The test is described as above. Particulars: P. falciparum in erythrocytes, SYBR Green DNA, 72 h; series mostly up to 28.7 µM. A digest of the protocol:
as §1

For test [5], the system named is Dd2. The test is described as above. The settings on record: P. falciparum in erythrocytes, SYBR Green DNA, 72 h; series mostly up to 28.7 µM. The procedure, abridged:
as §1

Test [6] deals with ICS. The description is as above. Particulars: P. falciparum in erythrocytes, SYBR Green DNA, 72 h; series mostly up to 28.7 µM. A digest of the protocol: as §1
Test [7] relates to W2. The description is as above. The settings on record: P. falciparum in erythrocytes, SYBR Green DNA, 72 h; series mostly up to 12.8 µM. A digest of the protocol:
as §1

A short description of test [8]: Confirmation and Secondary Assay for Modulators of Hemoglobin Beta Chain Splicing at IVS2 654 locus (AID 910).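 Further: HeLa cells stably carrying EGFP split by mutant beta-globin IVS2-654 intron; per-well total GFP intensity by laser scanning cytometry after 2-day treatment.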 A digest of the protocol:
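Readout: per-well total peak green fluorescence (488 nm ex, 500–520 nm em) from objects 5–250 µm, reflecting correct splicing of an EGFP-654 reporter. Compounds were applied for 2 days at 37 °C to overnight-plated HeLa EGFP-654 cells; controls were DMSO and 500 nM IVS2-654 PNA.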

For test [9], the system named is AS120. As to the kind of experiment: qHTS profiling for inhibitors of Plasmodium falciparum proliferation (AID 504749). Further: nearly all actives have a fitted effect of over 60% in size. Further: potency means the concentration at half of the fitted maximal effect. Particulars: P. falciparum in erythrocytes, SYBR Green DNA, 72 h; series mostly up to 28.7 µM. The procedure, abridged:
as §1

Test [10] deals with ATS189. The description is as above. Particulars: P. falciparum in erythrocytes, SYBR Green DNA, 72 h; series mostly up to 28.7 µM. A digest of the protocol: as §1
Test [11] deals with CP185. The description is as above. The settings on record: P. falciparum in erythrocytes, SYBR Green DNA, 72 h; series mostly up to 28.7 µM. The procedure, abridged:
as §1

The test system of test [12] is CP192. The description is as above. Particulars: P. falciparum in erythrocytes, SYBR Green DNA, 72 h; series mostly up to 28.7 µM. A digest of the protocol: as §1
Test [13] concerns CP194. The test is described as above. Particulars: P. falciparum in erythrocytes, SYBR Green DNA, 72 h; series mostly up to 28.7 µM. The procedure, abridged: as §1
Test [14] relates to CP203. The description is as above. The settings on record: P. falciparum in erythrocytes, SYBR Green DNA, 72 h; series mostly up to 28.7 µM. The procedure, abridged: as §1
Test [15] relates to CP238. The test is described as above. Particulars: P. falciparum in erythrocytes, SYBR Green DNA, 72 h; series mostly up to 28.7 µM. The procedure, abridged: as §1
Test [16] deals with CP268. Described as above. Particulars: P. falciparum in erythrocytes, SYBR Green DNA, 72 h; series mostly up to 28.7 µM. The procedure, abridged: as §1
The test system of test [17] is CP305. The test is described as above. Particulars: P. falciparum in erythrocytes, SYBR Green DNA, 72 h; series mostly up to 28.7 µM. The procedure, abridged:
as §1

In test [18] the test system is DFO2036. The description is as above. The settings on record: P. falciparum in erythrocytes, SYBR Green DNA, 72 h; series mostly up to 28.7 µM. A digest of the protocol: as §1
Test [19] deals with DIV30. The description is as above. Particulars: P. falciparum in erythrocytes, SYBR Green DNA, 72 h; series mostly up to 28.7 µM. A digest of the protocol: as §1
In test [20] the test system is P94_40. Described as above. Particulars: P. falciparum in erythrocytes, SYBR Green DNA, 72 h; series mostly up to 28.7 µM. The procedure, abridged: as §1

The structures appear in SMILES notation. Results filed as inconclusive are left out. Calls of active or inactive are those of the source. Unless noted, the call rests on the fitted dose curve; in most records, active means well fitted curve in the direction sought with a large enough effect; inconclusive means small, poorly fitted or top-dose-only effect, or another doubt; inactive means no such curve, though single readings can be large; an effect the other way counts as inactive or inconclusive.

On to `CC[C@]1(c2cccc(O)c2)CCCCN(C)C1`, for which the Potency entry in test [1], in test [2], in test [4] and in [6] was “inactive” each time. Moreover, the Potency was 3.16 µM (active) in test [3], 3.16 µM (active) in [5] and 3.22 µM (active) in test [7].

As for `COc1cc2c3cc1Oc1c(OC)c(OC)cc4c1C(Cc1cccc(c1)Oc1ccc(c(O)c1)CC3N(C)CC2)N(C)CC4` (stereo unspecified), the Potency result in test [8] was “inactive”.

In the case of `C[C@@]12CCC(Cl)C[C@H]1CCC1C2CC[C@]2(C)C(=O)CCC12` (stereo partly specified), the Potency entry in test [8] is “inactive”.

For the molecule `C[C@H](NC(C)(C)C)C(=O)c1cccc(Cl)c1`, the Potency result in test [1], in test [9], in test [10], in test [11], in test [12] and in [13] was “inactive” each time. Moreover, the Potency result in test [14], in test [15], in test [16], in test [17], in test [18] and in [19] was “inactive” throughout. Also, in [20], the Potency entry is “inactive”.

`CN(C)C(=O)Oc1cc(OC(=O)N(C)C)cc([C@@H](O)CNC(C)(C)C)c1`: the Potency entry in test [1], in [2], in [9], in test [10], in test [11] and in [12] was “inactive” throughout. Further, the Potency result in test [13], in test [14], in [3], in test [15], in [4] and in test [16] was “inactive” each time. The Potency entry in [17], in test [18], in [19], in test [5], in test [6] and in test [20] was “inactive” in each case. The Potency result in test [7] is “inactive”.
